Reference: PubChem BioAssay (EPA / NIEHS)
Inconclusive results are not listed. Calls of active or inactive are those of the source. Rule for the calls, unless noted: active = hit-call score of the fitted dose curve at least 0.9, where 1 is the maximum; inactive = score below 0.9.

Target: Cellular tumor antigen p53 (Homo sapiens) (UniProt P04637)
Assay: ATG_p53_CIS: Attagene CIS-FACTORIAL HepG2 Assay for human p53 Transcription Factor (AID 2282994)
Details: HepG2 p53 cis-element reporter, Attagene mRNA; actives raise or lower the signal
Procedure, shortened: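 Steps: transfect HepG2 with multiplexed cis reporter constructs; dose chemicals 24 h; extract RNA, reverse-transcribe, PCR-amplify reporter sequences; FAM-label, HpaI-digest, resolve fragments by CE. Activity fitted both directions relative to DMSO.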

Cellular tumor antigen p53 (Homo sapiens), sequence (P04637 whole entry, looked up): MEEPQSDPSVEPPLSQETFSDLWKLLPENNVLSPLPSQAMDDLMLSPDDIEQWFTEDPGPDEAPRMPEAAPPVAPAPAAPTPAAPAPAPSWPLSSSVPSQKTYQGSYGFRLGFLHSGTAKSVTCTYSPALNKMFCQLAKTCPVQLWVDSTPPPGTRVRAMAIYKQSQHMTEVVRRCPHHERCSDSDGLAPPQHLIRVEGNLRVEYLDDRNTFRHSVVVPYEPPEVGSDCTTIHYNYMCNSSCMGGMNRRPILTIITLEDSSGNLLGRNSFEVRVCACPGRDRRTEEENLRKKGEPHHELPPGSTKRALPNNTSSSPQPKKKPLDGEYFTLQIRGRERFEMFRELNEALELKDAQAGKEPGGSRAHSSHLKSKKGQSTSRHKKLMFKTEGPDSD

outcome, inactive:
C=COCCOCCOCCOC=C, CC(O)C(C)O (stereo unspecified), CN(C)CCOCCN(C)C, O=C(O)Cc1cccc2ccccc12, CCCc1ccccc1O, C=C[C@@H](C)CCC=C(C)C, O=S(=O)(O)c1ccc(O)c2ncccc12, CCC(C(=O)NC(N)=O)c1ccccc1 (stereo unspecified), CCCCCC=CCC(=O)OC, CCC(C)CCCC(C)(C)O (stereo unspecified), COCCCOc1ccnc(CS(=O)c2nc3ccccc3[nH]2)c1C (stereo unspecified), CC(C)(C#N)c1cc(Cn2cncn2)cc(C(C)(C)C#N)c1, C=C(C)C(=O)Nc1ccc(Cl)c(Cl)c1, C=CC(=O)NCOCC(C)C, CCCCCCCCCCCCN(CCCCCCCCCCCC)CCCCCCCCCCCC, CC1CCC2CC1C2(C)C (stereo unspecified), c1ccc2[nH]ccc2c1, O=c1[nH]nnc2ccccc12, Clc1ccc(Cl)c(Cl)c1Cl, CCCCCCCCCCCCCOS(=O)(=O)O, O=C(O)CCCCCCCC(=O)O, CCN(CC)CCOC(=O)c1ccc(N)cc1, O=C1O[C@@H]2[C@@H](O)[C@H](O)O[C@@H]2[C@H]1O, C/C=C(\C)C(=O)OCc1ccccc1, CCC(O)CO (stereo unspecified), CCN(CC)c1ccc(C(=C2C=CC(=[N+](CC)CC)C=C2)c2ccc(S(=O)(=O)O)cc2S(=O)(=O)[O-])cc1, COCCOCCOCCOCCOCCO, CCc1ccc(C=O)cc1, O=C(Oc1ccccc1)c1ccc(O)cc1, Cc1cccc(C)c1C, CCCCc1ccc(N)cc1, NC(N)=NC(=O)c1nc(Cl)c(N)nc1N, CCCC(C)C=O (stereo unspecified), O=C(O)CCCCC1CCSS1 (stereo unspecified)

AC50, active:
Nc1cc(Cl)c(O)c(Cl)c1 144 µM, CNCCCC12CCC(c3ccccc31)c1ccccc12 16 µM, c1cc(C(c2ccc(OCC3CO3)cc2)c2ccc(OCC3CO3)cc2)ccc1OCC1CO1 (stereo unspecified) 11.8 µM, CC(CN1c2ccccc2Sc2ccccc21)N(C)C (stereo unspecified) 30.5 µM

Target: human Peroxisome Proliferator-activated Receptor alpha (PPARa), PPARA (gene 5465) (UniProt Q07869)
Sequence (Q07869 whole entry, looked up): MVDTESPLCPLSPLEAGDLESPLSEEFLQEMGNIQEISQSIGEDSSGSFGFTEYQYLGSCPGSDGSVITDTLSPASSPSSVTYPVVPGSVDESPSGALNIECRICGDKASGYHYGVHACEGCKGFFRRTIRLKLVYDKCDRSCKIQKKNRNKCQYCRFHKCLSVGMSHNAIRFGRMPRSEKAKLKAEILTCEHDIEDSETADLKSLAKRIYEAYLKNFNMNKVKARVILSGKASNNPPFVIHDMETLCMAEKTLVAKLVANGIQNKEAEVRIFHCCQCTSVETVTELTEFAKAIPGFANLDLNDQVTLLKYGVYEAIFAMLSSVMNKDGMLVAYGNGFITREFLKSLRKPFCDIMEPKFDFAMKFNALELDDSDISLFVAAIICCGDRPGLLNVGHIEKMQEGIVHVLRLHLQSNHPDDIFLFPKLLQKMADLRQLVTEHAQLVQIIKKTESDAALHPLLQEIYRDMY
Assay: ATG_PPARa_TRANS: Attagene TRANS-FACTORIAL HepG2 Assay for human Peroxisome Proliferator-activated Receptor alpha (PPARa) (AID 2283001; active = hit-call score of the fitted dose curve at least 0.9, where 1 is the maximum;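 for AC50: potency for gain of reporter signal over DMSO so agonist or activator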)
Details: not given
Procedure, shortened: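 Transfected HepG2 cells treated with test chemical for 24 h. RNA isolated, reverse-transcribed with oligo(dT), PCR-amplified, FAM-labelled and HpaI-digested. Fragments sized by capillary electrophoresis; gain-of-signal fit relative to DMSO.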

outcome, inactive:
C=COCCOCCOCCOC=C, CC(O)C(C)O (stereo unspecified), Nc1cc(Cl)c(O)c(Cl)c1, CN(C)CCOCCN(C)C, O=C(O)Cc1cccc2ccccc12, CNCCCC12CCC(c3ccccc31)c1ccccc12, CCCc1ccccc1O, C=C[C@@H](C)CCC=C(C)C, O=S(=O)(O)c1ccc(O)c2ncccc12, CCC(C(=O)NC(N)=O)c1ccccc1 (stereo unspecified), c1cc(C(c2ccc(OCC3CO3)cc2)c2ccc(OCC3CO3)cc2)ccc1OCC1CO1 (stereo unspecified), CCCCCC=CCC(=O)OC, CCC(C)CCCC(C)(C)O (stereo unspecified), COCCCOc1ccnc(CS(=O)c2nc3ccccc3[nH]2)c1C (stereo unspecified), CC(C)(C#N)c1cc(Cn2cncn2)cc(C(C)(C)C#N)c1, C=C(C)C(=O)Nc1ccc(Cl)c(Cl)c1, C=CC(=O)NCOCC(C)C, CCCCCCCCCCCCN(CCCCCCCCCCCC)CCCCCCCCCCCC, CC1CCC2CC1C2(C)C (stereo unspecified), c1ccc2[nH]ccc2c1, O=c1[nH]nnc2ccccc12, Clc1ccc(Cl)c(Cl)c1Cl, O=C(O)CCCCCCCC(=O)O, CCN(CC)CCOC(=O)c1ccc(N)cc1, O=C1O[C@@H]2[C@@H](O)[C@H](O)O[C@@H]2[C@H]1O, CC(CN1c2ccccc2Sc2ccccc21)N(C)C (stereo unspecified), C/C=C(\C)C(=O)OCc1ccccc1, CCC(O)CO (stereo unspecified), CCN(CC)c1ccc(C(=C2C=CC(=[N+](CC)CC)C=C2)c2ccc(S(=O)(=O)O)cc2S(=O)(=O)[O-])cc1, COCCOCCOCCOCCOCCO, CCc1ccc(C=O)cc1, O=C(Oc1ccccc1)c1ccc(O)cc1, Cc1cccc(C)c1C, NC(N)=NC(=O)c1nc(Cl)c(N)nc1N, CCCC(C)C=O (stereo unspecified), O=C(O)CCCCC1CCSS1 (stereo unspecified)

AC50, active:
CCCCCCCCCCCCCOS(=O)(=O)O 3.35 µM, CCCCc1ccc(N)cc1 38.7 µM
